Measured values published in PubChem BioAssay AID1209 (Sanford-Burnham Center for Chemical Genomics, 2008).
About 810 (0.43%) of roughly 190,000 compounds were called active. Only a selection was taken, and actives are over-represented in it overall. Values without a mark were called inactive. No stated cut-off is given here; in the data, active means inhibition above about 50%; inactive means the rest.

What follows are compounds tested against Mannose-6-phosphate isomerase (Homo sapiens) (UniProt P34949) (assay: inhibitors of human PMI, primary screen, biochemical, fluorescence intensity, coupled assay (AID 1209;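 further: plate controls were DMSO vehicle for no effect and wells lacking substrate for full effect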)). Settings: purified PMI enzyme, at 20 µM, active compounds read high.
Chain of Mannose-6-phosphate isomerase (Homo sapiens) (P34949 whole entry, looked up): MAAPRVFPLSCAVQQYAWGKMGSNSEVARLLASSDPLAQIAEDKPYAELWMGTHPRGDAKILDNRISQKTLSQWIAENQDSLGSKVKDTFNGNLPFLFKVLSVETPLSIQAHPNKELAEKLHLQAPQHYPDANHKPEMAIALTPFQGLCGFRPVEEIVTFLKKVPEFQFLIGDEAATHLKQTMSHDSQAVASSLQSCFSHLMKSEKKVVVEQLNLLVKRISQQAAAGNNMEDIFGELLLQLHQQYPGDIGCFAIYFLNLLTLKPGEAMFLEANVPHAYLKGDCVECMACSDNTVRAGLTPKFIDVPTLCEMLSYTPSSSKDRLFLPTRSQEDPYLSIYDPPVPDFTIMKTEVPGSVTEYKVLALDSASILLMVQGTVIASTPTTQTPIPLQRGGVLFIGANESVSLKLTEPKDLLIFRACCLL

Row | Structure (SMILES) | inhibition
1 | COC(=O)Cc1c(C(=O)OC)nnn1-c1cccc(C(F)(F)F)c1 | 75.8% (active)
2 | COc1ccc2c(c1O)-c1ccccc1CCN(C)C2 | -0.5%
3 | CCOc1ccc(CCNC(=O)c2ccc(N3CCCC3=O)cc2)cc1OCC | 1.3%
4 | Cc1ccc(S(=O)(=O)CCC(=O)Nc2ccc(F)cc2)cc1 | 6.5%
5 | CCOC(=O)N1CCN(S(=O)(=O)Cc2ccccc2)CC1 | 104% (active)
6 | CCC1(C)Cc2[nH]c(=O)c(C#N)cc2CO1 (stereo not given) | 2.9%
7 | O=C(Cc1ccc(F)cc1)OCC(=O)c1cc2ccccc2o1 | 9%
8 | CCN(CC)c1ccc(NC(=O)c2ccc(=O)[nH]c2)cc1S(=O)(=O)Nc1ccccc1OC | 61.7% (active)
9 | Clc1ccc(CN2CCN(/N=C/c3cccnc3)CC2)cc1 | 85.6% (active)
10 | COc1ccc(C(=O)CCN2CCN(c3ccccc3F)CC2)cc1 | 16.8%
11 | COc1ccccc1N1CCN(Cc2cc(Br)c(O)c3ncccc23)CC1 | 25.4%
12 | Nc1nc2c(s1)COc1ccccc1-2 | 12.7%
13 | CNS(=O)(=O)c1cnccc1N1CCN(C)CC1 | 9.4%
14 | CC(Nc1oc(-c2ccco2)nc1C#N)c1ccccc1 (stereo not given) | 13.7%
15 | COc1ccc(OCC(=O)Nc2ncc3c(n2)CC(C)(C)CC3=O)cc1 | 7.1%
16 | CCOC(=O)c1sc(NC(=O)CSc2nc(C)cc(-c3ccccc3)n2)c(C#N)c1C | 61.2% (active)
17 | Cc1ccc(C(=O)c2c(C)oc3c2C(=O)C(=O)c2ccccc2-3)cc1 | 73.3% (active)
18 | COc1ccc2ccccc2c1C1CC(=O)N2CN(C3CCCCC3)CSC2=C1C#N (stereo not given) | 25.9%
19 | CN(C)C(=O)CCSc1nnc(-c2ccncc2)o1 | -4.7%
20 | CC(=O)Nc1ccc(S(=O)(=O)NNC(=O)COc2ccc(C)cc2)cc1 | 0.9%
21 | O=C(CN1CCN(Cc2ccccc2)CC1)N1CCCCCC1 | 60.7% (active)
22 | Cc1n[nH]c(=S)n1/N=C/c1ccc(OCc2ccc(Cl)cc2)cc1 | -6.8%
23 | Fc1ccc(N=c2ssnc2Cl)c(F)c1 | 80.9% (active)
24 | CN1C(=O)/C(=C/C=C2\SCCN2C)N(C)C1=S | 45.3%
25 | CC[n+]1ccc(/C=C/c2ccc(N(C)C)cc2)c2ccccc21 | 1%

Row | Structure (SMILES) | inhibition
26 | COc1ccc(-c2cc(C(=O)Nc3sc4c(c3C#N)CCCC4)c3ccccc3n2)cc1 | 7.1%
27 | COc1cc(C2CC(=O)N3CN(Cc4ccccc4)CSC3=C2C#N)ccc1OCc1ccccc1 (stereo not given) | 45.4%
28 | CCCCCn1c(NC(=O)c2ccco2)c(S(=O)(=O)c2ccc(C)cc2)c2nc3ccccc3nc21 | 20%
29 | O=C(CCS(=O)(=O)c1ccccc1)N1CCOCC1 | -8.2%
30 | O=C(Cc1c[nH]c2ccccc12)NC1(C(=O)NC2CCCCC2)CCCCC1 | -4%
31 | Oc1c(Cl)cc(Cl)c2cccnc12 | 21.3%
32 | CCCCc1nc2c(=O)[nH]c3ccccc3c2o1 | 0.8%
33 | O=[N+]([O-])c1cccnc1NCc1cccs1 | -2.4%
34 | COc1cccc(Nc2nc(CC(C)=O)ns2)c1 | -2%
35 | COc1ccccc1NC(=O)CCN1CCCCCC1 | -1.2%
36 | Cc1ccc(C2=NC(=O)/C(=C/c3cc(O)c(O)c(Br)c3)S2)cc1 | 81.3% (active)
37 | Cc1ccc(S(=O)(=O)NCC(=O)N(c2ccccc2)C(C(=O)NCc2ccccc2)c2ccco2)cc1 (stereo not given) | 57.1% (active)
38 | CCn1c(SCC(=O)N/N=C/c2ccc(C)o2)nnc1-c1ccc(C)cc1 | 0.6%
39 | O=C(COc1ccccc1Cl)NC(=S)Nc1ccc(CN2CCOCC2)cc1 | 17.4%
40 | CN=C(c1ccc(C)cc1)n1c(=S)nc(-c2ccc(C)cc2)n(C)c1=S | 37.7%
41 | Cc1cccc(NC(=O)CC2S/C(=N/c3nccs3)N(C)C2=O)c1 (stereo not given) | -1.9%
42 | O=[N+]([O-])c1ccc(N2CCN(S(=O)(=O)c3ccc4ccccc4c3)CC2)cc1NCC1CCCO1 (stereo not given) | 5.7%
43 | Cc1occc(=O)c1O | -5.2%
44 | CCOc1ccc(N2C(=O)CCC2=O)cc1 | 6.4%
45 | FC(F)Oc1cccc(NC(=S)N2CCN(c3ccccn3)CC2)c1 | 65.6% (active)
46 | S=c1[nH]c2cc(Cl)ccc2s1 | -15.2%
47 | COc1ccc(CN2C(=O)c3ccccc3C2C(=O)NCCc2ccccc2)c(OC)c1 (stereo not given) | 17.9%
48 | COc1ccc(OC)c(N=c2ssnc2Cl)c1 | 88.1% (active)
49 | COc1ccc(Cl)cc1N/C(N)=N/c1nc(CSc2ccc(C)cc2)cc(=O)[nH]1 | 3.7%
50 | Cc1cccc(NCc2ccc(O)c3ncccc23)c1 | 42.5%

Row | Structure (SMILES) | inhibition
51 | CC(=O)Nc1cc2nn(-c3ccccc3)nc2cc1Cl | 0.2%
52 | O=c1[nH]c2cc3c(cc2cc1C(c1nnnn1C1CCCC1)N1CCCc2ccccc21)OCCO3 (stereo not given) | 12.8%
53 | CCOc1ccc(NC(=NCc2ccc3c(c2)OCO3)SC2CC(=O)N(c3ccccc3)C2=O)cc1 (stereo not given) | -4.2%
54 | Nc1ccc2nc[nH]c2c1 | -17.5%
55 | O=C(/C=C/c1ccc(N2CCCCC2)c([N+](=O)[O-])c1)c1ccc(S(=O)(=O)N2CCCC2)cc1 | 0%
56 | O=C(COC(=O)CCOc1ccccc1)Nc1ncc(Cl)cc1Cl | -1%
57 | C=C(C)CN(CC)c1nc(N)c2c(N)nc3c(c2c1C#N)CC(=O)N3C12CC3CC(CC(C3)C1)C2 | 2.4%
58 | COc1ccc(NS(=O)(=O)c2ccc(N3CCOCC3)c(NC(=O)c3ccc(F)cc3)c2)cc1 | 11.8%
59 | Fc1ccc(F)c(C2=NNC(=Nc3ccccc3F)SC2)c1 | 22.5%
60 | COC(=O)c1ccc2c(c1)C(C)(C)C(/C=C/c1ccc(O)cc1)=[N+]2C | 72% (active)
61 | COC(=O)c1ccc(C(=O)OC)c(NC(=O)C(C)(C)C)c1 | -4.3%
62 | COc1ccc(N=C2SCC(=O)N2Cc2ccccc2)cc1 | -10.8%
63 | CCN1/C(=N\N)c2cccc3cccc1c23 | -48%
64 | O=C1C2C3C=CC(CNS(=O)(=O)c4ccccc4[N+](=O)[O-])(O3)C2C(=O)N1c1ccccc1 (stereo not given) | -34.8%
65 | COc1ccc(-n2nc([N+](=O)[O-])c(=NCCc3ccccc3)n2O)cc1 | 10%
66 | CCOC(=O)C1=C(N)Oc2cc(C)n(C)c(=O)c2C1c1ccncc1 (stereo not given) | 10%
67 | COc1cccc(NC(=O)c2cc(-c3cccnc3)nc3c(Cl)cccc23)c1 | 1.6%
68 | CCOC(=O)c1c(N)sc(C(=O)N(C)C)c1C | -5%
69 | CSc1nc(=NC(C)=O)ss1 | 54.4% (active)
70 | Cc1ccc(C(=O)CSc2nc3cc(S(=O)(=O)N4CCOCC4)ccc3o2)cc1 | 25.2%
71 | COc1ccc(-c2nc(N)ncc2-c2csc(C)n2)c(O)c1OC | 6.8%
72 | Cc1cc([N+](=O)[O-])nn1CCCC(=O)NCc1ccc(F)cc1 | -9.8%
73 | CN=c1scc(-c2cccs2)n1/N=C/c1ccccc1O | 5.2%
74 | CC(NC(=O)c1sc2cc([N+](=O)[O-])ccc2c1Cl)C(C)(C)C (stereo not given) | 57.2% (active)
75 | c1ccc(CNc2ncnc3nc[nH]c23)nc1 | 8.8%

Row | Structure (SMILES) | inhibition
76 | COc1ccc(C(c2sc3nc(C)nn3c2O)N2CCCCC2)cc1 (stereo not given) | -1.5%
77 | COc1ccc(S(=O)(=O)N2CC(O)CC2C(=O)OCC(=O)Nc2ccc(Cl)cn2)cc1 (stereo not given) | 13.3%
78 | CN(Cc1cccnc1)C(=O)CNC(=O)c1ccc(Cl)cc1Cl | -2.4%
79 | Cc1nnc(NC(=O)c2c(-c3ccccc3)noc2C)s1 | 0.7%
80 | COc1cccc(NC(=S)NNC(=O)CCn2cc([N+](=O)[O-])cn2)c1 | 9.6%
81 | Oc1ccc(/C=N/NC(=S)NCCN2CCOCC2)c(O)c1 | -8.8%
82 | N#CC1=C2SCN(Cc3ccco3)CN2C(=O)CC1c1ccc(Cl)cc1 (stereo not given) | 28.7%
83 | Cc1ccc(S(=O)(=O)NCc2ccc(/C=C(/C#N)C(=O)NCc3ccccc3)o2)cc1 | 58.4% (active)
84 | CCOC(=O)C1CCCN(c2cc(NCCCO)c([N+](=O)[O-])c3nonc23)C1 (stereo not given) | 32.9%
85 | CC(=O)c1cc2cc(O)ccc2o1 | 3.2%
86 | Cn1c(=Nc2ccc(N3CCOCC3)cc2)ccc2ccccc21 | 78.4% (active)
87 | Cc1sc(NC(=O)CSc2nnnn2C)c(C#N)c1C | 4.7%
88 | CCOc1ccc(/C=C2\SC(=S)NC2=O)cc1OC | -12%
89 | CCOC(=O)c1c(-c2ccc(C)s2)csc1N | 62.1% (active)
90 | CCc1nnc(NC(=O)CSc2nnc(CNc3ccc(Cl)cc3)o2)s1 | 9.1%
91 | COc1cc(N=C2C(=O)N3c4c(cccc42)C(C)=CC3(C)C)cc(OC)c1 | 34.1%
92 | CC[n+]1c(C)sc2cc(OC)ccc21 | 73.9% (active)
93 | C[C@](N)(Cc1ccc(O)c(O)c1)C(=O)O | 57.7% (active)
94 | CC(C)=C1C2CCC1C1C(=O)N(c3nccs3)C(=O)C21 (stereo not given) | -3.3%
95 | CCCCCCCNC(=O)COc1ccc2c(c1)C(=O)CC(C)(C)O2 | 2.9%
96 | NS(=O)(=O)c1ccc(CCNC(=O)C2CCC(CNS(=O)(=O)c3ccc(Br)s3)CC2)cc1 (stereo not given) | 4.5%
97 | CCc1ccc(Nc2cc(C)nc3nc(C)nn23)cc1 | -5.4%
98 | O=C(c1ccc(F)cc1)N1CCN2C(=O)c3ccccc3C12c1ccc(Cl)cc1 (stereo not given) | 8.3%
99 | COC(=O)c1ccc2nc(C)c(C)nc2c1 | -5.7%
100 | O=[N+]([O-])c1ccc(-c2cn(-c3ccccc3)c(=S)[nH]2)cc1 | -1.9%
